Compound activity deposited in PubChem by University of Kansas High Throughput Screening Laboratory.
Pf apPOL inh – Pf-apPOL DNA polymerase inhibition. Recombinant Pf-apPOL, molecular beacon fluorescence, 1.5 h. inhibition, % at 10 µM. hit rate 0.25% among 210,000. AID 1794808
mHTT CaM bind – inhibitors of human mutant huntingtin-calmodulin interaction. P42858. hit rate 3.6% among 190,000. AlphaScreen His-mHTT/GST-CaM binding, luminescence. AID 1671202. inhibition, % at 15 µM
Each line names hits and unclear results; the compound was inactive in the other large screens; ! = not confirmed by another sample. The entries come from a sample that favours hits as a whole. Cut-off read from the data, not from the text of the source: active = inhibition above about 50%; inactive = the rest.

COCCNC(=O)C1(C)CCC(=O)N1CCc1ccccc1 (stereo unspecified)	none
Cc1ccc(-n2nc3c(c2NC(=O)/C=C/c2ccc4c(c2)OCO4)CS(=O)(=O)C3)c(C)c1	none
Cc1ccc(Cl)cc1N1CCN(C(=O)c2noc3c2CCCC3)CC1	mHTT CaM bind 96
CS(=O)(=O)Nc1cccc(NC(=O)Cc2csc(NC(=O)c3cnccn3)n2)c1	mHTT CaM bind 97
O=C(CCc1nnc(-c2ccccc2)[nH]c1=O)N1CCc2ccccc2C1	none
CC1(C)CC(=O)C2=C(C1)NC1=C(C(=O)c3ccccc31)C2c1ccc(O)cc1 (stereo unspecified)	none
CCCCCCCCN1C(=O)CCC1=O	none (no result: Pf apPOL inh)
CC(=O)Nc1ccc2nc(-c3ccc(-c4nc5ccc(NC(C)=O)cc5[nH]4)cc3)[nH]c2c1	none (no result: mHTT CaM bind)
CC(=O)Nc1cc([N+](=O)[O-])ccc1-n1cc(C)c(C(F)(F)F)n1	none (no result: mHTT CaM bind)
CCCCOc1ccc(-c2csc(N)n2)cc1[N+](=O)[O-]	none
O=C1CCC(OCc2ccccc2)CCN1[C@H](CSc1ccccc1)Cc1ccccc1 (stereo partly specified)	mHTT CaM bind 53
COCOCCn1cc(CN2CCS(=O)(=O)N(Cc3ccc(-c4ccc(Cl)cc4)cc3)C(CC(C)C)C2=O)nn1 (stereo unspecified)	mHTT CaM bind 54
O=c1c(=O)n(-c2ccc3c(c2)OCCO3)ccn1Cc1cccc(Cl)c1	none
Cc1cccc(COC[C@H](CC(C)C)N2CCN(C(=O)c3ccc(C(C)(C)C)cc3)CCC2=O)c1	none
COc1ccc(-c2[nH]ncc2-c2ccc(F)cc2)c(O)c1	none
COc1ccc(CCNC(=O)NCCn2nc(-c3ccccn3)n(C)c2=O)cc1	none
COc1ccc(-n2c(SCC(=O)NC3CCCCC3)nc3n[nH]c(C)c3c2=N)cc1	mHTT CaM bind 79.0
O=C(Nc1ccc(N2CCCN(Cc3cccc(F)c3)C2=O)cc1)C1CCC1	none
CC(=O)C1=C(O)C(=O)N(CCO)C1c1ccc(O)cc1 (stereo unspecified)	none
O=C(CSc1cn(Cc2ccc(Cl)cc2)c2ccccc12)NCc1ccco1	mHTT CaM bind 54
Cc1nc2cc(N)ccc2s1	none
COc1ccc(Cl)cc1C(=O)Nc1nc2ccc(S(C)(=O)=O)cc2s1	none
O=C(NNC(=O)c1cccs1)c1csc(COc2ccccc2Cl)n1	none (no result: mHTT CaM bind)
O=C1c2ccccc2-c2onc3ccc(N4CCOCC4)c1c23	none
Cc1ccccc1NC(=O)C1(N(C(=O)Cn2nnnc2N)c2ccccc2)CCCCC1	none
O=C(Sc1cccc2cccnc12)c1ccc([N+](=O)[O-])cc1	mHTT CaM bind 100
O=C1C2C3C=CC(O3)C2C(=O)N1c1cccc(Br)c1 (stereo unspecified)	none
CC(=NO)c1ccc2c(c1)CCC2	none (no result: mHTT CaM bind)
O=C(Nc1cccs1)Nc1nc2c(s1)Cc1ccccc1-2	none
CC(C)N1C(=O)c2ccccc2C1C(=O)NC1CCCC1 (stereo unspecified)	none
CCOc1nccnc1N1CCC(NC(=O)c2ccc3cc[nH]c3c2)C1 (stereo unspecified)	none
CC1(C)CC(=O)C2=C(C1)NC1=C(C(=O)c3ccccc31)C2c1ccc(Br)cc1 (stereo unspecified)	mHTT CaM bind 60
O=C(c1ccc(N2CCc3ccccc32)c([N+](=O)[O-])c1)N1CCC2(CC1)OCCO2	mHTT CaM bind 77.0
O=C1NC(=Nc2ccccc2Cl)S/C1=C/c1ccc(F)cc1	mHTT CaM bind 76.0
CCn1ccc2ccn(CCc3c(C)noc3C)c(=O)c21	none
O=[N+]([O-])c1cccc(CNc2cccc(F)c2)c1	none
Cc1cc(S(=O)(=O)N2CCN(S(=O)(=O)c3ccc(Cl)c(C)c3)CC2)ccc1Cl	none
CCOc1ccccc1CN1C(=O)CCC1(C)C(=O)NC1CCCCCC1 (stereo unspecified)	none
O=C1C(=Cc2ccc3ccccc3n2)Oc2cc(O)ccc21	none
COc1ccc(/C=C2\c3cc([N+](=O)[O-])ccc3-c3c2cc([N+](=O)[O-])cc3[N+](=O)[O-])cc1OC	none
COc1cccc(-c2noc(C3CCCN3C(=O)NCc3ccc(C)cc3)n2)c1 (stereo unspecified)	none
CC(=O)N1CCC2(CC1)N=C(c1ccc(C)c(C)c1)CC(c1cc(Cl)ccc1O)N2 (stereo unspecified)	mHTT CaM bind 63
COc1cccc(CNC(=O)c2cn3c(n2)COCC3)c1	none
Cc1ccc(Cl)cc1N1CCN(c2ncnc3c2nc2n3CCCC2)CC1	mHTT CaM bind 99.3
COc1ccc(C2=CC(c3cccc(Br)c3)n3nc(CCCO)nc3N2)cc1OC (stereo unspecified)	mHTT CaM bind 53
O=C1C(=Cc2cc(Cl)cc3c2OCOC3)Oc2c1ccc(O)c2CN1CCOCC1	none
COc1ccc(CCNS(=O)(=O)c2ccc3[nH]c4c(c3c2)CCCC4)cc1OC	none
COc1ccc(-c2coc3c(CN4CCCC4)c(O)ccc3c2=O)cc1OC	none
COc1ccc2c3c(ccc2c1)-c1[nH]c2ccccc2c1CC3	none (no result: Pf apPOL inh)
COCc1[nH]nc2c1C(c1ccc(-c3ccccc3)cc1)C(C#N)=C(N)O2 (stereo unspecified)	none
CC(C)C(=O)Nc1ccc(C2(C(=O)NCCN3CCOCC3)CCCCC2)cc1	none
O=C(CCn1ccc(=O)[nH]c1=O)N1CCC(COCc2ccccc2)CC1	none
CC(C)C(=O)NC(c1ccc(N(C)C)cc1)c1ccc2cccnc2c1O (stereo unspecified)	mHTT CaM bind 100
COc1ccc(C(C[N+](=O)[O-])c2c(C)[nH]c3ccccc23)c(OC)c1 (stereo unspecified)	mHTT CaM bind 63
COc1cccc(-c2ccc3nc(C(=O)NCc4ccncc4)cn3c2)c1	mHTT CaM bind 52
Cc1ccn2c(NC(=O)C(C)Cl)c(-c3cccc(F)c3)nc2c1 (stereo unspecified)	mHTT CaM bind 69
O=C(NCc1ccccc1F)C1Cc2ccccc2N2CCN(c3cnccn3)CC12 (stereo unspecified)	mHTT CaM bind 84
O=C(Nc1ccc(O)cc1)C1CC=CCC1 (stereo unspecified)	mHTT CaM bind 70
COc1ccccc1CCC(=O)N1CCc2nc3cc(-c4ccccc4)[nH]n3c(=O)c2C1	none
Oc1c(C(Nc2ccccn2)c2ccc(Cl)cc2)ccc2cccnc12 (stereo unspecified)	mHTT CaM bind 100
O=C(CC1CCCCC1)N1CCCC(COc2ccc(C(=O)N3CCCC3)cc2)C1 (stereo unspecified)	none
Cc1nnc(NC(=O)C2CC(=O)N(CCc3c[nH]c4ccc(Cl)cc34)C2)s1 (stereo unspecified)	none
Cc1ccc(Nc2nc(O)c(C3=c4cc(Br)ccc4=NC3=O)s2)cc1C	none
CC1Cc2ccccc2N1C(=O)c1ccc(N2CCCCC2)c([N+](=O)[O-])c1 (stereo unspecified)	mHTT CaM bind 63.0
CCNC(=O)C1CCC(c2ccccc2)N(C(=O)Cc2cccs2)C1 (stereo unspecified)	none
CCC(=O)N1CCN(c2nc3c(s2)CC(C(=O)Nc2ccc(F)c(C)c2)CC3)CC1 (stereo unspecified)	none
CC(C)(C)NC(=O)NCc1nnnn1-c1ccc(F)c(F)c1	none
COc1ncc(C(=O)Nc2cccc(Cl)c2)c(C)n1	none
COc1cccc(-c2noc(C3CCCN3C(=O)Nc3ccc(F)c(Cl)c3)n2)c1 (stereo unspecified)	mHTT CaM bind 58
CC(C)NC(=O)c1ccc(OCC2CCN(C(=O)c3ccco3)CC2)cc1	none
